Data taken from PubChem BioAssay (NCI).
Compounds without any hit were thinned out: in the full panel of roughly 79,000, 15% have a hit. Activity calls are given as the source filed them. Cut-off read from the data, not from the text of the source: active = growth inhibition above about 70%; inactive = the rest.

Tests used:
[1] = NCI Yeast Anticancer Drug Screen. Data for the wt1 strain (AID 149);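 note: 0% = growth of vehicle-treated wt1 cultures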; conditions: S. cerevisiae wt1 strain (SPY 50644) growth inhibition, hits give high values
Summary of the method: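 Growth inhibition read against vehicle controls after compound exposure of the wt1 yeast strain.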

[2] = NCI Yeast Anticancer Drug Screen. Data for the rad50EPP+ strain (AID 151);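 note: 0% = growth of vehicle-treated control cultures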; conditions: S. cerevisiae rad50 mutant strain, hits give high values
Summary of the method: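 One strain with a rad50 alteration (rad50EPP+) was compound-treated, its growth then compared to that of vehicle controls.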

[3] = NCI Yeast Anticancer Drug Screen. Data for the mgt1 strain (AID 153); conditions: S. cerevisiae mgt1 mutant growth inhibition, hits give high values
Summary of the method: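 After exposure of the mgt1 yeast mutant to compound, growth was measured and reported as inhibition compared with vehicle controls.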

[4] = NCI Yeast Anticancer Drug Screen. Data for the rad50 strain (AID 155);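 note: 0% = growth of vehicle-only cultures of the same strain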; conditions: S. cerevisiae rad50 strain growth inhibition, hits give high values
Summary of the method: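 Readout: growth inhibition relative to vehicle-treated cultures. Compound exposure was carried out in a genetically defined yeast strain deficient in DNA damage repair.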

[5] = NCI Yeast Anticancer Drug Screen. Data for the mec2-1 strain (AID 157); conditions: S. cerevisiae mec2-1 strain, hits give high values
Summary of the method: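 Test agents were screened against the mec2-1 yeast strain, with defined DNA repair or cell cycle alteration. Growth was scored as inhibition against vehicle-only controls.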

[6] = NCI Yeast Anticancer Drug Screen. Data for the rad14 strain (AID 159);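 note: 0% = growth of vehicle-treated control cultures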; conditions: S. cerevisiae rad14 strain growth inhibition, hits give high values
Summary of the method: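 Growth inhibition vs vehicle controls; genetically altered yeast strain (DNA damage repair defect) treated with test compounds.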

[7] = NCI Yeast Anticancer Drug Screen. Data for the sgs1 mgt1 strain (AID 161);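 note: 0% = growth of cultures given vehicle only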; conditions: S. cerevisiae sgs1 mgt1 strain, hits give high values
Summary of the method: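 Test agents were incubated with a DNA-repair-mutant yeast strain. Growth was then read and compared against vehicle-treated controls.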

[8] = NCI Yeast Anticancer Drug Screen. Data for the CLN2oe strain (AID 163);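 note: 0% = growth of vehicle-only control cultures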; conditions: S. cerevisiae CLN2oe strain, hits give high values
Summary of the method: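 Here, growth inhibition in a cell-cycle-altered yeast strain after compound exposure was quantified against vehicle control growth.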

[9] = NCI Yeast Anticancer Drug Screen. Data for the cln2 rad14 strain (AID 165);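 note: 0% = growth equal to vehicle treated cultures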; conditions: S. cerevisiae cln2 rad14 strain, hits give high values
Summary of the method: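 Growth of compound-exposed yeast (cln2 rad14 genotype) measured and expressed as inhibition relative to vehicle.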

[10] = NCI Yeast Anticancer Drug Screen. Data for the bub3 strain (AID 167); conditions: S. cerevisiae bub3 mutant strain, hits give high values
Summary of the method: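 Readout: yeast growth inhibition, expressed relative to vehicle-only wells. The test organism is a mutant strain from a panel with lesions in DNA repair or checkpoint genes.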

[11] = NCI Yeast Anticancer Drug Screen. Data for the mlh1 strain (AID 171);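 note: 0% = growth of vehicle-treated control cultures of the same strain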; conditions: S. cerevisiae mlh1 strain growth inhibition, hits give high values
Summary of the method: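 Here the genetically defined yeast mutant is grown with each compound, and the extent to which its growth falls below that of vehicle-exposed cells is reported.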

[12] = NCI Yeast Anticancer Drug Screen. Data for the sgs1 strain (AID 173);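 note: 0% = growth of vehicle-only control cultures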; conditions: S. cerevisiae sgs1 mutant, hits give high values
Summary of the method: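 Relative growth inhibition, referenced to vehicle, was determined in a yeast strain with a defined alteration affecting DNA damage repair or cell cycle control after compound exposure.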

[13] = NCI Yeast Anticancer Drug Screen. Data for the mlh1 rad18 strain (AID 175); conditions: S. cerevisiae mlh1 rad18 strain growth inhibition, hits give high values
Summary of the method: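 In this whole-cell yeast screen, a strain with altered DNA damage repair is challenged with compound, and its growth is measured against matched vehicle-treated controls.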

[14] = NCI Yeast Anticancer Drug Screen. Data for the rad18 strain (AID 177); conditions: S. cerevisiae rad18 mutant growth inhibition, hits give high values
Summary of the method: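 Screen uses a yeast strain with a defined lesion in DNA damage repair; compound effect is read as loss of growth compared to untreated vehicle cultures.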

[15] = at 5.0 µM (retest, dose inferred, filed as 0.5)
[16] = at 50.0 µM (retest, dose inferred, filed as 5.0)

Measured: growth inhibition

CCSc1c2ccccc2c(-c2nc(F)nc(F)n2)n1CCc1ccccc1
inactive: [1]; at 1.2 µM -7% | [1]; at 3.7 µM -4% | [1]; at 11.0 µM 10% | [2]; at 1.2 µM -22% | [2]; at 3.7 µM -17% | [2]; at 11.0 µM -22% | [2]; at 33.0 µM -15% | [2]; at 100.0 µM 3% | [3]; at 1.2 µM -27% | [3]; at 3.7 µM -32% | [3]; at 11.0 µM -29% | [4]; at 1.2 µM -30% | [4]; at 3.7 µM -10% | [4]; [15] -23% | [4]; at 11.0 µM -6% | [4]; [16] 52% | [5]; at 1.2 µM -14% | [5]; at 3.7 µM -17% | [5]; [15] -43% | [5]; at 11.0 µM -4% | [5]; [16] 0% | [6]; at 1.2 µM -17% | [6]; at 3.7 µM -12% | [6]; at 11.0 µM 2% | [7]; [15] -15% | [8]; at 1.2 µM -24% | [8]; at 3.7 µM -20% | [8]; at 11.0 µM 4% | [9]; [15] 19% | [10]; at 1.2 µM -11% | [10]; at 3.7 µM -21% | [10]; [15] 0% | [10]; at 11.0 µM -3% | [11]; at 1.2 µM -41% | [11]; at 3.7 µM -34% | [11]; at 11.0 µM -22% | [12]; at 1.2 µM 34% | [12]; at 3.7 µM 32% | [12]; at 11.0 µM 39% | [13]; [15] -12% | [14]; at 1.2 µM -5% | [14]; at 3.7 µM 0% | [14]; at 11.0 µM 7%
active: [1]; at 33.0 µM 80% | [1]; at 100.0 µM 97% | [3]; at 33.0 µM 81% | [3]; at 100.0 µM 97% | [4]; at 33.0 µM 72% | [4]; at 50.0 µM 87% | [4]; at 100.0 µM 96% | [5]; at 33.0 µM 78% | [5]; at 50.0 µM 80.7% | [5]; at 100.0 µM 98% | [6]; at 33.0 µM 84% | [6]; at 100.0 µM 97% | [7]; [16] 70% | [7]; at 50.0 µM 87.7% | [8]; at 33.0 µM 89% | [8]; at 100.0 µM 97% | [9]; [16] 70% | [9]; at 50.0 µM 86.6% | [10]; at 33.0 µM 82% | [10]; [16] 88% | [10]; at 50.0 µM 86% | [10]; at 100.0 µM 97% | [11]; at 33.0 µM 75% | [11]; at 100.0 µM 97% | [12]; at 33.0 µM 79% | [12]; at 100.0 µM 98% | [13]; [16] 77% | [13]; at 50.0 µM 81.3% | [14]; at 33.0 µM 75% | [14]; at 100.0 µM 97%

O=[N+]([O-])c1cccc2nc3ccccc3c(NCCC[N+]3([O-])CCOCC3)c12
active: [1]; at 100.0 µM 87% | [2]; at 33.0 µM 79% | [2]; at 100.0 µM 92% | [3]; at 100.0 µM 85% | [4]; at 11.0 µM 88% | [4]; at 33.0 µM 94% | [4]; [16] 92% | [4]; at 50.0 µM 83.4% | [4]; at 100.0 µM 95% | [5]; at 11.0 µM 89% | [5]; at 33.0 µM 97% | [5]; [16] 98% | [5]; at 50.0 µM 82.8%
inactive: [1]; at 1.2 µM -78% | [1]; at 3.7 µM 5% | [1]; at 11.0 µM 16% | [1]; at 33.0 µM 47% | [2]; at 1.2 µM 6% | [2]; at 3.7 µM 19% | [2]; at 11.0 µM 42% | [3]; at 1.2 µM 1% | [3]; at 3.7 µM 5% | [3]; at 11.0 µM 17% | [3]; at 33.0 µM 55% | [4]; at 1.2 µM 37% | [4]; at 3.7 µM 65% | [4]; [15] 37% | [5]; at 1.2 µM 7% | [5]; at 3.7 µM 41% | [5]; [15] 9%
